# Test results published in PubChem BioAssay AID1159580 (chemical genetic matrix, 2015).
# Screen size: about 5,500 compounds; about 2,000 (36%) were called active. Inconclusive results (about 18%) are left out. This is one part of the list. A number with no mark means an inactive call. Rule as the data show it: active = normalized growth mostly below about 0.91 (no sharp cut-off); inconclusive = no clear call, values can overlap the other calls; inactive = mostly above about 0.92.
# Assay: chemical genetic growth profiling, strain panel (AID 1159580);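 also: tested at 20 µM; growth read once vehicle control cultures reached saturation at 30 °C; 1 = growth at the plate median or of vehicle wells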
# Settings: S. cerevisiae deletion strains, growth OD
smiles,measurement,setting,value
CC(=O)O[C@@H]1c2c(ccc3ccc(=O)oc23)OC(C)(C)[C@@H]1OC(=O)CC(C)C,normalized growth,"locus YAL021C, strain ccr4, stronger effect = lower value",1.03
same,normalized growth,"locus YAL026C, strain drs2, stronger effect = lower value",0.993
same,normalized growth,"locus YAL030W, strain snc1, stronger effect = lower value",1
same,normalized growth,"locus YBL061C, strain skt5, stronger effect = lower value",0.992
same,normalized growth,"locus YBR009C, strain hhf1, stronger effect = lower value",1.05
same,normalized growth,"locus YBR021W, strain FUR4, stronger effect = lower value",1.02
same,normalized growth,"locus YBR023C, strain chs3, stronger effect = lower value",0.991
same,normalized growth,"locus YBR171W, strain sec66, stronger effect = lower value",0.974
same,normalized growth,"locus YBR229C, strain ROT2, stronger effect = lower value",0.993
same,normalized growth,"locus YBR231C, strain swc5, stronger effect = lower value",1
same,normalized growth,"locus YBR279W, strain paf1, stronger effect = lower value",1.02
same,normalized growth,"locus YCL011C, strain gbp2, stronger effect = lower value",1.01
same,normalized growth,"locus YCL016C, strain dcc1, stronger effect = lower value",1
same,normalized growth,"locus YCL029C, strain bik1, stronger effect = lower value",1.03
same,normalized growth,"locus YCL061C, strain MRC1, stronger effect = lower value",1
same,normalized growth,"locus YCL069W, strain vba3, stronger effect = lower value",1.01
same,normalized growth,"locus YCR088W, strain abp1, stronger effect = lower value",0.997
same,normalized growth,"locus YDL005C, strain med2, stronger effect = lower value",0.995
same,normalized growth,"locus YDL035C, strain GPR1, stronger effect = lower value",1.01
same,normalized growth,"locus YDL040C, strain nat1, stronger effect = lower value",1.01
same,normalized growth,"locus YDL074C, strain BRE1, stronger effect = lower value",1.01
same,normalized growth,"locus YDL101C, strain DUN1, stronger effect = lower value",1
same,normalized growth,"locus YDL134C, strain PPH21, stronger effect = lower value",0.977
same,normalized growth,"locus YDL185W, strain tfp1, stronger effect = lower value",1.03
same,normalized growth,"locus YDL192W, strain arf1, stronger effect = lower value",1
same,normalized growth,"locus YDR001C, strain nth1, stronger effect = lower value",1.01
same,normalized growth,"locus YDR069C, strain doa4, stronger effect = lower value",1
same,normalized growth,"locus YDR101C, strain arx1, stronger effect = lower value",1.05
same,normalized growth,"locus YDR137W, strain rgp1, stronger effect = lower value",0.796 (active)
same,normalized growth,"locus YDR159W, strain sac3, stronger effect = lower value",0.974
same,normalized growth,"locus YDR162C, strain NBP2, stronger effect = lower value",0.976
same,normalized growth,"locus YDR195W, strain ref2",1.07
same,normalized growth,"locus YDR297W, strain sur2, stronger effect = lower value",0.994
same,normalized growth,"locus YDR318W, strain mcm21, stronger effect = lower value",0.978
same,normalized growth,"locus YDR334W, strain swr1, stronger effect = lower value",1.01
same,normalized growth,"locus YDR335W, strain msn5, stronger effect = lower value",1.02
same,normalized growth,"locus YDR388W, stronger effect = lower value",1.01
same,normalized growth,"locus YDR392W, strain spt3, stronger effect = lower value",0.591 (active)
same,normalized growth,"locus YDR502C, strain sam2, stronger effect = lower value",1
same,normalized growth,"locus YEL003W, strain gim4, stronger effect = lower value",1.02
same,normalized growth,"locus YEL037C, strain rad23, stronger effect = lower value",1.01
same,normalized growth,"locus YEL061C, strain CIN8 (second series), stronger effect = lower value",1.01
same,normalized growth,"locus YEL061C, strain CIN8, stronger effect = lower value",0.978
same,normalized growth,"locus YER015W, strain faa2, stronger effect = lower value",1.01
same,normalized growth,"locus YER016W, strain bim1, stronger effect = lower value",0.995
same,normalized growth,"locus YER110C, stronger effect = lower value",1.03
same,normalized growth,"locus YER111C, strain swi4, stronger effect = lower value",1
same,normalized growth,"locus YER155C, strain BEM2 (second series), stronger effect = lower value",0.972
same,normalized growth,"locus YER155C, strain BEM2, stronger effect = lower value",1
same,normalized growth,"locus YER167W, strain BCK2, stronger effect = lower value",1
same,normalized growth,"locus YFR010W, strain ubp6, stronger effect = lower value",1.03
same,normalized growth,"locus YGL078C, strain dbp3, stronger effect = lower value",1.02
same,normalized growth,"locus YGL086W, strain mad1, stronger effect = lower value",1.03
same,normalized growth,"locus YGL167C, strain pmr1, stronger effect = lower value",0.989
same,normalized growth,"locus YGL173C, strain kem1, stronger effect = lower value",0.987
same,normalized growth,"locus YGL227W, strain vid30, stronger effect = lower value",1
same,normalized growth,"locus YGL240W, strain doc1, stronger effect = lower value",1.02
same,normalized growth,"locus YGL248W, strain PDE1, stronger effect = lower value",0.994
same,normalized growth,"locus YGL253W, strain hxk2, stronger effect = lower value",0.986
same,normalized growth,"locus YGR078C, strain PAC10, stronger effect = lower value",1
same,normalized growth,"locus YGR135W, strain pre9, stronger effect = lower value",1
same,normalized growth,"locus YGR252W, strain gcn5, stronger effect = lower value",1
same,normalized growth,"locus YHR013C, strain ard1, stronger effect = lower value",1.01
same,normalized growth,"locus YHR027C, strain rpn1, stronger effect = lower value",0.999
same,normalized growth,"locus YHR030C, strain SLT2, stronger effect = lower value",0.988
same,normalized growth,"locus YHR079C, strain IRE1 (second series), stronger effect = lower value",1.01
same,normalized growth,"locus YHR094C, strain hxt1, stronger effect = lower value",1.01
same,normalized growth,"locus YHR129C, strain ARP1, stronger effect = lower value",0.993
same,normalized growth,"locus YHR142W, strain chs7, stronger effect = lower value",0.99
same,normalized growth,"locus YHR200W, strain rpn10, stronger effect = lower value",1.03
same,normalized growth,"locus YIL066C, strain RNR3, stronger effect = lower value",0.982
same,normalized growth,"locus YIL073C, strain SPO22, stronger effect = lower value",1.01
same,normalized growth,"locus YIL125W, strain kgd1, stronger effect = lower value",1.02
same,normalized growth,"locus YIR030C, strain dcg1, stronger effect = lower value",1
same,normalized growth,"locus YJL092W, strain hpr5, stronger effect = lower value",0.998
same,normalized growth,"locus YJL095W, strain BCK1 (second series), stronger effect = lower value",0.995
same,normalized growth,"locus YJL095W, strain BCK1, stronger effect = lower value",0.94
same,normalized growth,"locus YJL115W, strain asf1, stronger effect = lower value",1.01
same,normalized growth,"locus YJL129C, strain trk1, stronger effect = lower value",0.918
same,normalized growth,"locus YJL134W, strain LCB3, stronger effect = lower value",0.994
same,normalized growth,"locus YJL154C, strain vps35, stronger effect = lower value",1.01
same,normalized growth,"locus YJL164C, strain tpk1, stronger effect = lower value",1.02
same,normalized growth,"locus YJL166W, strain qcr8, stronger effect = lower value",0.961
same,normalized growth,"locus YJL168C, strain set2, stronger effect = lower value",1.02
same,normalized growth,"locus YJL187C, strain SWE1 (second series), stronger effect = lower value",1
same,normalized growth,"locus YJL187C, strain SWE1, stronger effect = lower value",0.996
same,normalized growth,"locus YJR043C, strain POL32, stronger effect = lower value",1.03
same,normalized growth,"locus YKL009W, strain mrt4, stronger effect = lower value",1.01
same,normalized growth,"locus YKL068W, stronger effect = lower value",0.996
same,normalized growth,"locus YKL085W, strain MDH1 (second series), stronger effect = lower value",0.988
same,normalized growth,"locus YKL085W, strain MDH1, stronger effect = lower value",0.988
same,normalized growth,"locus YKL160W, strain elf1, stronger effect = lower value",0.928
same,normalized growth,"locus YKL190W, strain CNB1, stronger effect = lower value",0.989
same,normalized growth,"locus YKR001C, strain vps1, stronger effect = lower value",1.01
same,normalized growth,"locus YKR026C, strain gcn3, stronger effect = lower value",0.998
same,normalized growth,"locus YKR091W, strain srl3, stronger effect = lower value",0.997
same,normalized growth,"locus YLL001W, strain dnm1, stronger effect = lower value",0.957
same,normalized growth,"locus YLL026W, stronger effect = lower value",1
same,normalized growth,"locus YLL041C, strain sdh2, stronger effect = lower value",1
same,normalized growth,"locus YLR027C, strain aat2, stronger effect = lower value",0.999
same,normalized growth,"locus YLR039C, strain RIC1, stronger effect = lower value",0.921
same,normalized growth,"locus YLR058C, strain SHM2, stronger effect = lower value",0.982
same,normalized growth,"locus YLR102C, strain apc9, stronger effect = lower value",1.01
same,normalized growth,"locus YLR221C, strain rsa3, stronger effect = lower value",0.979
same,normalized growth,"locus YLR258W, strain gsy2, stronger effect = lower value",1.01
same,normalized growth,"locus YLR262C, strain YPT6 (second series), stronger effect = lower value",0.794 (active)
same,normalized growth,"locus YLR262C, strain YPT6, stronger effect = lower value",0.889
same,normalized growth,"locus YLR268W, strain sec22, stronger effect = lower value",1.03
same,normalized growth,"locus YLR320W, strain mms22, stronger effect = lower value",0.918
same,normalized growth,"locus YLR330W, strain CHS5, stronger effect = lower value",1
same,normalized growth,"locus YLR342W, strain FKS1 (second series), stronger effect = lower value",1
same,normalized growth,"locus YLR342W, strain FKS1, stronger effect = lower value",0.98
same,normalized growth,"locus YLR357W, strain rsc2, stronger effect = lower value",1.07
same,normalized growth,"locus YLR370C, strain arc18, stronger effect = lower value",1
same,normalized growth,"locus YLR371W, strain rom2, stronger effect = lower value",1.02
same,normalized growth,"locus YLR384C, strain iki3, stronger effect = lower value",1.01
same,normalized growth,"locus YLR418C, strain cdc73, stronger effect = lower value",0.947
same,normalized growth,"locus YML016C, strain PPZ1, stronger effect = lower value",0.992
same,normalized growth,"locus YML032C, strain rad52, stronger effect = lower value",0.992
same,normalized growth,"locus YML120C, strain ndi1, stronger effect = lower value",0.989
same,normalized growth,"locus YML124C, strain tub3, stronger effect = lower value",1
same,normalized growth,"locus YMR058W, strain fet3, stronger effect = lower value",1
same,normalized growth,"locus YMR078C, strain ctf18, stronger effect = lower value",1
same,normalized growth,"locus YMR125W, strain sto1, stronger effect = lower value",0.976
same,normalized growth,"locus YMR129W, stronger effect = lower value",1
same,normalized growth,"locus YMR205C, strain PFK2, stronger effect = lower value",0.878
same,normalized growth,"locus YMR223W, strain ubp8, stronger effect = lower value",0.986
same,normalized growth,"locus YMR231W, strain pep5, stronger effect = lower value",1
same,normalized growth,"locus YMR263W, strain SAP30, stronger effect = lower value",0.996
same,normalized growth,"locus YMR307W, strain GAS1, stronger effect = lower value",0.848
same,normalized growth,"locus YNL067W, strain RPL9B, stronger effect = lower value",0.998
same,normalized growth,"locus YNL071W, strain lat1, stronger effect = lower value",0.882 (active)
same,normalized growth,"locus YNL209W, strain ssb2, stronger effect = lower value",1.01
same,normalized growth,"locus YNL233W, strain BNI4, stronger effect = lower value",1.02
same,normalized growth,"locus YNL248C, strain rpa49, stronger effect = lower value",0.952
same,normalized growth,"locus YNL250W, strain rad50, stronger effect = lower value",1.02
same,normalized growth,"locus YNL271C, strain bni1, stronger effect = lower value",0.999
same,normalized growth,"locus YNL298W, strain CLA4, stronger effect = lower value",1.02
same,normalized growth,"locus YNL307C, strain MCK1, stronger effect = lower value",1.01
same,normalized growth,"locus YNL322C, strain KRE1 (second series), stronger effect = lower value",1.01
same,normalized growth,"locus YNL322C, strain KRE1, stronger effect = lower value",0.995
same,normalized growth,"locus YNR049C, strain mso1, stronger effect = lower value",1.01
same,normalized growth,"locus YNR052C, strain pop2, stronger effect = lower value",1
same,normalized growth,"locus YOL012C, strain htz1",0.997
same,normalized growth,"locus YOL147C, strain pex11, stronger effect = lower value",1
same,normalized growth,"locus YOR001W, strain rrp6, stronger effect = lower value",1.03
same,normalized growth,"locus YOR061W, strain CKA2, stronger effect = lower value",0.985
same,normalized growth,"locus YOR069W, strain VPS5, stronger effect = lower value",0.992
same,normalized growth,"locus YOR070C, strain gyp1, stronger effect = lower value",1
same,normalized growth,"locus YOR080W, strain dia2, stronger effect = lower value",1.02
same,normalized growth,"locus YOR083W, strain WHI5, stronger effect = lower value",0.949
same,normalized growth,"locus YOR106W, strain vam3, stronger effect = lower value",0.968
same,normalized growth,"locus YOR136W, strain idh2, stronger effect = lower value",1.03
same,normalized growth,"locus YOR144C, strain elg1, stronger effect = lower value",1.01
same,normalized growth,"locus YOR184W, strain ser1, stronger effect = lower value",0.921
same,normalized growth,"locus YOR265W, strain rbl2, stronger effect = lower value",1.01
same,normalized growth,"locus YOR270C, strain vph1, stronger effect = lower value",0.883
same,normalized growth,"locus YOR290C, strain snf2, stronger effect = lower value",1
same,normalized growth,"locus YOR316C, strain cot1, stronger effect = lower value",1.01
same,normalized growth,"locus YPL051W, strain arl3, stronger effect = lower value",0.951
same,normalized growth,"locus YPL078C, strain atp4, stronger effect = lower value",0.93
same,normalized growth,"locus YPL106C, strain sse1, stronger effect = lower value",1.06
same,normalized growth,"locus YPL240C, strain hsp82, stronger effect = lower value",1
same,normalized growth,"locus YPL241C, strain CIN2, stronger effect = lower value",0.973
same,normalized growth,"locus YPR119W, strain clb2, stronger effect = lower value",1
same,normalized growth,"locus YPR141C, strain kar3, stronger effect = lower value",0.994
same,normalized growth,"locus YPR163C, strain tif3, stronger effect = lower value",1.01
same,normalized growth,"locus YPR167C, strain met16, stronger effect = lower value",1.01
same,normalized growth,"strain wtn01, stronger effect = lower value",1.04
